The values that follow come from PubChem BioAssay (NCATS).

Experiment [1] can be described thus: qHTS for differential inhibitors of proliferation of Plasmodium falciparum line W2 (AID 1883).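 Further: potency means the concentration at half of the fitted maximal effect; parasites grown with compound for 72 h before lysis and staining.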 Conditions: Potency: Plasmodium falciparum W2 proliferation inhibition. On the technique in general: In qHTS, concentration-response curves come from the screen itself.
Experiment [2] can be described thus: qHTS for differential inhibitors of proliferation of Plasmodium falciparum line HB3 (AID 1886).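 Further: parasites grown with compound for 72 h before SYBR Green readout.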 Further: potency means the concentration at half of the fitted maximal effect. Conditions: Potency: Plasmodium falciparum HB3 proliferation inhibition.
For experiment [3], the target named is Ferritin light chain (Equus caballus) (UniProt P02791). Nature of the experiment: qHTS Validation Assay for Identification of Novel General Anesthetics (AID 2323). Further: series mostly up to about 77 µM. In short, it runs like this: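 Horse-spleen apoferritin (10 uM) in PBS with 50% saturated 1-aminoanthracene; compounds pin-transferred, 10 min at room temperature. Fluorescence read at 380/535 nm, normalized to free 1-AMA and 1-AMA/apoferritin values; four-parameter Hill fit.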

For experiment [4], the target named is ATP-dependent DNA helicase Q1 (Homo sapiens) (UniProt P46063). Nature of the experiment: qHTS Validation Assay for Inhibitors of RecQ-Like Dna Helicase 1 (RECQ1) (AID 2353). Further: potency means the concentration at half of the fitted maximal effect. Summed up:
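RECQ1T1 50 nM; forked duplex (20 bp + 30-nt ss tails) 200 nM, ATP 2 mM final; pH 8.0, 2 mM MgCl2, 2.5 ug/ml poly(dI-dC); 15 min compound preincubation; discontinuous kinetic read over 2 h at RT.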

Experiment [5] is described as follows: High Content Imaging Cell-Based qHTS for Inhibitors of the mTORC1 Signaling Pathway in MEF (Tsc2-/-, p53-/-) Cells (AID 2666).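 Further: percent of cells scored positive for phospho-rpS6 Ser235/236 immunostaining by imaging.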 In short, it runs like this:
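MEF Tsc2-/- p53-/- (empty vector), DMEM/10% FBS; cpd 24 h 37 °C; PFA fix, Alexa-488 p-rpS6 S235/236 Ab, Hoechst; imaged; rapamycin-defined inhibition; % positive cells/well.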

Experiment [6] can be described thus: Cytometry Cell-Based qHTS for Inhibitors of the mTORC1 Signaling Pathway in MEF cells (AID 2668). Further: potency means the concentration at half of the fitted maximal effect. Summed up: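 MEFs (Tsc2-/-, p53-/- stably expressing WT Tsc2) treated 24 h at 37 degree Celsius, fixed, stained with Alexa-488 anti-phospho-rpS6 Ser235/236 and propidium iodide; Acumen laser scanning. Reported as % positive cells, phospho-S6 normalized to PI.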
In experiment [7] the target is Ubiquitin carboxyl-terminal hydrolase 2 (Homo sapiens) (UniProt O75604). Kind of experiment: qHTS Validation Assay for Inhibitors of Ubiquitin-specific Protease USP2a Using CHOP2 as the Reporter (AID 463106). In short, it runs like this: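 Fluorescence read-out at Ex 485nm/Em 531nm after 60min RT, following addition of 25nM Ub-CHOP2 plus 25nM reporter substrate to USP2 core (10nM) pretreated 30min with compound. Data normalized to NEM full inhibition; concentration-response curves fitted.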

The target of experiment [8] is DNA polymerase III PolC-type (Bacillus subtilis (strain 168)) (UniProt P13267). Nature of the experiment: qHTS Validation Assay for the Inhibitors of DNA Replication in Gram-Positive Bacteria (AID 485295).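 Further: PicoGreen fluorescence of double-stranded DNA made on primed circular M13 template; series mostly up to about 57 µM.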 Summed up: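 Reconstituted B. subtilis Pol III holoenzyme (PolC, beta clamp, SSB, primase) preincubated with compound, then M13Gori single-stranded circular template with dNTPs/NTPs added; room temperature reaction. Stopped with EDTA/PicoGreen; dsDNA fluorescence read, EDTA as full-inhibition control.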

In experiment [9] the target is Tumor susceptibility gene 101 protein (Homo sapiens) (UniProt Q99816). Nature of the experiment: qHTS Validation Assay for Iinhibitors of HIV-1 Budding by Blocking the Interaction of PTAP/TSG101 (AID 485342; calls by dose curve). In short, it runs like this: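 Tsg101 binding domain (10 uM) with FITC-labeled PTAP peptide (50 nM) in HEPES pH 7.5 buffer, 20 min at r.t. with compounds. Binding measured by fluorescence polarization.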

Experiment [10] is described as follows: qHTS for differential inhibitors of proliferation of Plasmodium falciparum line Dd2 (AID 1882). Further: nearly all actives have a fitted effect of over 65% in size. Further: potency means the concentration at half of the fitted maximal effect. The note with it: Potency: Plasmodium falciparum Dd2 proliferation inhibition. In short, it runs like this:
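RBC culture, 0.3% parasitemia / 2.5% Hct final; cpd added by pin tool in DMSO; 72 h, 37 C, 5% CO2; lysis buffer + SYBR Green I, o/n RT dark; FI 485/535; norm. to artemisinin 0.29 uM and DMSO.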

The nature of experiment [11]: Cytometric Cell-Based qHTS for Inhibitors of the mTORC1 Signaling Pathway in MEF (Tsc2-/-, p53-/-) Cells (AID 2660).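 Further: Tsc2 and p53 null MEFs carrying empty vector with compound for 24 h; percent of cells above a phospho-rpS6 to PI ratio cutoff in each well; series mostly up to about 38 µM.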 In short, it runs like this: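 Cells are plated, treated with compound for 24 hrs at 37 degree Celsius, then fixed, blocked and immunostained for phospho-rpS6 Ser235/236. Propidium iodide counterstain follows. Per-well % positive cells is derived from the PI-normalized phospho-S6 signal.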

Experiment [12] can be described thus: High Content Imaging Cell-Based qHTS for Inhibitors of the mTORC1 Signaling Pathway in MEF Cells (AID 2667).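 Further: Tsc2-/- p53-/- MEFs stably re-expressing wild-type Tsc2 exposed 24 h; series mostly up to about 38 µM.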 In short, it runs like this:
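Read-out is the share of phospho-rpS6-positive cells per well, from Hoechst-normalized Alexa-488 Ser235/236 staining imaged on IN Cell. Cells: WT Tsc2-expressing Tsc2-/-, p53-/- MEFs exposed to compound for 24 hrs.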

Experiment [13] can be described thus: qHTS Validation Assay to Find Inhibitors of Chronic Active B-Cell Receptor Signaling (AID 485345; active means well fitted curve in the direction sought with a large enough effect in the main read-out, with a control signal flat, not every such curve was filed as active). In short, it runs like this:
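TMD8 ABC-DLBCL cells stably carrying doxycycline-inducible IkappaBalpha–green luciferase fusion plus unfused red luciferase; compounds 46 uM to 3 nM, 4 h at 37C with doxycycline. Corrected green/red luminescence ratio normalized to 10 uM MG-132 and basal cell wells; curves fitted.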

For experiment [14], the target named is RecQ-like DNA helicase BLM (Homo sapiens) (UniProt P54132). Nature of the experiment: qHTS Validation Assay for Inhibitors of Bloom's syndrome helicase (BLM) (AID 2364). Further: potency means the concentration at half of the fitted maximal effect. In short, it runs like this:
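50 nM BLM preincubated 15 min at room temperature with compound in pH 8.0 Tris buffer containing 2.5 ug/ml poly(dI-dC); started with 200 nM TAMRA/BHQ-2 forked duplex and 2 mM ATP (final). Unwinding read as TAMRA fluorescence increase, two reads 2 h apart.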

Experiment [15] can be described thus: Validation screen for small molecules that induce DNA re-replication in MCF 10A normal breast cells (AID 463097). Further: nearly all actives have a fitted effect of over 60% in size. Further: potency means the concentration at half of the fitted maximal effect. Summed up: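 MCF 10A cells exposed to compound 48 hr at 37 C, 5% CO2, then Hoechst-stained 40 min. Laser-scanning imaging of nuclear DNA content (405 nm ex, 500-530 nm em); re-replication scored as rise in nuclei with elevated fluorescence intensity.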

Experiment [16] is described as follows: qHTS Assay for Modulators of Human Peripheral Myelin Protein 22 (PMP22) Expression/Activity (AID 1967; active means well fitted curve in the direction sought with a large enough effect in the signal ratio; the % refers to the signal ratio). In short, it runs like this: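 Mouse MSC80 Schwann cells carrying Pmp22 promoter–green click beetle luciferase plus EF-alpha–red luciferase control, dosed 24 h at 37 °C. Dual-filter luminescence, overlap-corrected; %Activity from green/red ratio normalised to untreated cells, concentration-response curves fitted.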

For experiment [17], the target named is Beta-2 adrenergic receptor (Homo sapiens) (UniProt P07550). Kind of experiment: qHTS validation assay of beta-arrestin-biased ligands of beta2-adrenergic receptor (AID 485366). In short, it runs like this:
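Compound series up to 46 microM applied to beta2-AR/beta-arrestin Tango cells, 18 hr, 37 degrees C, 5% CO2. Read-out: tTA-driven luciferase luminescence, converted to %Activity; concentration-response curves assigned curve classes.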

Records with an inconclusive call do not appear. Active and inactive are the calls of the source. Unless noted, the call rests on the fitted dose curve; in most records, active means well fitted curve in the direction sought with a large enough effect; inconclusive means small, poorly fitted or top-dose-only effect, or another doubt; inactive means no such curve, though single readings can be large; an effect the other way counts as inactive or inconclusive.

Chain of ATP-dependent DNA helicase Q1 (Homo sapiens) (P46063 whole entry, looked up): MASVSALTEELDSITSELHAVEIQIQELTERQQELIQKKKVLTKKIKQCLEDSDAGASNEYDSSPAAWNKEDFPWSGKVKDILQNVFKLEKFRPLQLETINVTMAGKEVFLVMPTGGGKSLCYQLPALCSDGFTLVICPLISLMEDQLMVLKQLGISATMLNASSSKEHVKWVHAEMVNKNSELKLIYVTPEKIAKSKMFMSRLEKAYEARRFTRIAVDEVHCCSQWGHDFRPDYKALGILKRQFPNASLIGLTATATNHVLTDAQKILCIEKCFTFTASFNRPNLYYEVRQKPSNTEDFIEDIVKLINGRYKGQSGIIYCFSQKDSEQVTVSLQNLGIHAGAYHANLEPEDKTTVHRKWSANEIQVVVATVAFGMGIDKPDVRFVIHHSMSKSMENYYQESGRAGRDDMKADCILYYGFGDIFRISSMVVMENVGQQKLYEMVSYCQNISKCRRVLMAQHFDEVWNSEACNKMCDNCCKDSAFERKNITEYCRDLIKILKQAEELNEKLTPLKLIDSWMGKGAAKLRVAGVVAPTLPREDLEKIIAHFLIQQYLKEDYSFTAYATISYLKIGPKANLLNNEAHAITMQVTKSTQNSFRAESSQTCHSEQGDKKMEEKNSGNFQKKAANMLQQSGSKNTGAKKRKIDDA
Chain of Tumor susceptibility gene 101 protein (Homo sapiens) (Q99816 whole entry, looked up, the tested form may be a part): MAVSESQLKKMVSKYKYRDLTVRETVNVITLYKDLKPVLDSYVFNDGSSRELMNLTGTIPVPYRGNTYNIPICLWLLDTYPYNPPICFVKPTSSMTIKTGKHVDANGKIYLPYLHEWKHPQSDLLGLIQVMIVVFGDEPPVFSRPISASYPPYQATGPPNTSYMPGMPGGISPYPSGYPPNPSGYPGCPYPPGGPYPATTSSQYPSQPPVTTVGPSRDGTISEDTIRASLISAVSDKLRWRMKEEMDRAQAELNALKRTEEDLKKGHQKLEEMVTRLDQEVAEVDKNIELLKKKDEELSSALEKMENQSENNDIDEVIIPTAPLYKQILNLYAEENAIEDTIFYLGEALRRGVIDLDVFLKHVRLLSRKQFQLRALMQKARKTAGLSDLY
Chain of RecQ-like DNA helicase BLM (Homo sapiens) (P54132 whole entry, looked up): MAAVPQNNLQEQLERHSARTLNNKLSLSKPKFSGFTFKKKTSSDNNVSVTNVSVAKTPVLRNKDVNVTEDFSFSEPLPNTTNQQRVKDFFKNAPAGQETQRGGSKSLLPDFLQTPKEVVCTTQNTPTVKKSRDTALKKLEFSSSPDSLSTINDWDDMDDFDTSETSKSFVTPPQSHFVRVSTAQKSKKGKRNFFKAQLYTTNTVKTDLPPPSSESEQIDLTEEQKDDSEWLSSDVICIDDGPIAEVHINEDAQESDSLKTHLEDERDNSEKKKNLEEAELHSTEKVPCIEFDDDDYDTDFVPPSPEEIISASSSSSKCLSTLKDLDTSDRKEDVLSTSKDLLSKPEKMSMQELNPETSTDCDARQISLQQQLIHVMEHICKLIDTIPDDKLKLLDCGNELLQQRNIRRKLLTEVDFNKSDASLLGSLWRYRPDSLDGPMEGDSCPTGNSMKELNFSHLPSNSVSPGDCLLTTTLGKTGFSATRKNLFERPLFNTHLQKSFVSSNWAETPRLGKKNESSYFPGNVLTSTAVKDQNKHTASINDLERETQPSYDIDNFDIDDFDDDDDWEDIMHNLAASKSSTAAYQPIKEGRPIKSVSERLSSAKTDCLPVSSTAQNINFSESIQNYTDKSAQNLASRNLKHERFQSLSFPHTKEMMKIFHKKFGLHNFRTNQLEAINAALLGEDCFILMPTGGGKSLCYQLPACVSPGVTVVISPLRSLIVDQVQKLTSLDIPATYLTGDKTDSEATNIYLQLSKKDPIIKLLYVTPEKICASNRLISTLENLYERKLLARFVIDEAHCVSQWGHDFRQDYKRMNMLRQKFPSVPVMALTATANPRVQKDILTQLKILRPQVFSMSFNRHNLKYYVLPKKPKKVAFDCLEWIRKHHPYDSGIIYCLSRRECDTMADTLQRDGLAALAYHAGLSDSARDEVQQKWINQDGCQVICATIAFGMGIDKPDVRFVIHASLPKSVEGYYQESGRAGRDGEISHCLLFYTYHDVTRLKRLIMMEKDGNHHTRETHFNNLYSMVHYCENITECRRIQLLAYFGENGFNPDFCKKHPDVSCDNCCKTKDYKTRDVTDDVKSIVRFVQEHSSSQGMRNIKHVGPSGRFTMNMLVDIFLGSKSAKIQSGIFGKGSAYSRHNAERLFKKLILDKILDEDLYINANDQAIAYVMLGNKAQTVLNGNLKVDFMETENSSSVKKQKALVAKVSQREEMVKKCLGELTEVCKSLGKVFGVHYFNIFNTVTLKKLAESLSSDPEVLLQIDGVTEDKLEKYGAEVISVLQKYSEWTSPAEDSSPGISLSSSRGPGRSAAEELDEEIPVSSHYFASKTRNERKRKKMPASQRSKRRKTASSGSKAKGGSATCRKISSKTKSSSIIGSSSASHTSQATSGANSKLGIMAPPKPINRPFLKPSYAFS
Chain of Ferritin light chain (Equus caballus) (P02791 2-175 limits assumed): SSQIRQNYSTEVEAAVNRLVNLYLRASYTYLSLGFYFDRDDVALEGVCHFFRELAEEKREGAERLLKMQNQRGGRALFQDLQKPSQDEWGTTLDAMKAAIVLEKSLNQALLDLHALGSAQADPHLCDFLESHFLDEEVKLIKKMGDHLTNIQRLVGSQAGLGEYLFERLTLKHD
Chain of Beta-2 adrenergic receptor (Homo sapiens) (P07550 whole entry, looked up): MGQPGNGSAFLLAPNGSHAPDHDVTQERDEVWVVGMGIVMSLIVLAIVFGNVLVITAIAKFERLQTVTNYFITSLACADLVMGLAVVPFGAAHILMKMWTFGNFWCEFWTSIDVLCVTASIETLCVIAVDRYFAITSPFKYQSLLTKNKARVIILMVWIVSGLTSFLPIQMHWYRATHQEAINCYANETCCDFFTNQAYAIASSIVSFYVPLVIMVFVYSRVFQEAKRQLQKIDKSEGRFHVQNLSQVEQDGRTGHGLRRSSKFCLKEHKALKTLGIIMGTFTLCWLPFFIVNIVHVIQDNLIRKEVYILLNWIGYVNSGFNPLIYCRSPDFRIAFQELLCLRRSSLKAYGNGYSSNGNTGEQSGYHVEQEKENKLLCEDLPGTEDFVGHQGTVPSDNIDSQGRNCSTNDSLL
Chain of Ubiquitin carboxyl-terminal hydrolase 2 (Homo sapiens) (O75604 whole entry, looked up): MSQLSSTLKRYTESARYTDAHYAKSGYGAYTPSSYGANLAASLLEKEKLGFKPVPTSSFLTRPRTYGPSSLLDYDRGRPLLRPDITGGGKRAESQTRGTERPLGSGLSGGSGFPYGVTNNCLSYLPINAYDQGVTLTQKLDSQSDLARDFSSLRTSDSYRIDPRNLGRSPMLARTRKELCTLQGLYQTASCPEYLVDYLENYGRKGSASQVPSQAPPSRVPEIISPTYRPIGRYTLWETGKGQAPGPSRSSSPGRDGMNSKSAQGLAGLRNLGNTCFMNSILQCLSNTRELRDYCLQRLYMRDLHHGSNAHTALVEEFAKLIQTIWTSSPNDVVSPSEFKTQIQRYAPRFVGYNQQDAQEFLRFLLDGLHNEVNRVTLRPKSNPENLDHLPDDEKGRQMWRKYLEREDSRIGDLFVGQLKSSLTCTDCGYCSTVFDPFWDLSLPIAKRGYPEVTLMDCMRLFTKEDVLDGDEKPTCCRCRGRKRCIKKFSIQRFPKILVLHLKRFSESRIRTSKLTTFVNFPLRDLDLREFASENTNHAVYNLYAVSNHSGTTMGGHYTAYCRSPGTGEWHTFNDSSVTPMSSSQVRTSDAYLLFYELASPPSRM

Regarding `O=C(/C=C/c1ccc(O)c(O)c1)OCCc1ccccc1`, the Potency in experiment [1] was 5.01 µM (active); in experiment [2] it was 10 µM (active); in experiment [6], 3.29 µM (active). The Potency result in experiment [3], in [4], in experiment [5], in [7] and in [8] was “inactive” throughout. In addition, the call in [9] was inactive.

On to `O=C(c1cc(O)c(O)c([N+](=O)[O-])c1)c1ccccc1F`, for which the Potency result in [10], in experiment [2], in experiment [4], in experiment [5], in experiment [12] and in experiment [6] was “inactive” in each case. In addition, the Potency entry in [7] and in experiment [8] was “inactive” in each case. For the same molecule, the result in experiment [11], in experiment [9] and in experiment [13] was inactive.

Take `COc1ccc(/C=C/C(=O)Nc2ccccc2C(=O)O)cc1OC`: the Potency result in [10], in [3], in [4], in experiment [14], in experiment [5] and in experiment [12] was “inactive” in each case. For the same molecule, the Potency result in [6], in experiment [15], in experiment [7] and in experiment [8] was “inactive” in each case. Further, the outcome in experiment [11] and in [9] was inactive.

`O=c1[nH]c2cc([N+](=O)[O-])c([N+](=O)[O-])cc2[nH]c1=O`: the Potency result in [10], in experiment [2], in experiment [3], in experiment [4], in experiment [5] and in [6] was “inactive” each time. The Potency entry in [15], in experiment [7] and in experiment [8] was “inactive” each time. Moreover, the result in experiment [16], in experiment [9] and in experiment [13] was inactive.

In the case of `O=C(O)c1cc([N+](=O)[O-])ccc1NCCCc1ccccc1`, the Potency entry in [10], in experiment [4], in experiment [5], in experiment [12], in experiment [6] and in experiment [15] was “inactive” in each case. Besides, the Potency result in experiment [7] and in experiment [8] was “inactive” in each case. In addition, the outcome in experiment [9] and in experiment [17] was inactive.

For `COc1cc2c(CCNC(C)=O)c[nH]c2cc1Cl`, the Potency result in experiment [10], in [3], in [4], in [5], in experiment [6] and in experiment [15] was “inactive” in each case. Moreover, the Potency result in experiment [7] and in [8] was “inactive” each time. Further, the result in experiment [16], in [11], in experiment [9], in experiment [13] and in experiment [17] was inactive.

As for `C=C[C@@H]1CN2CC[C@@H]1C[C@H]2[C@H](O)c1ccnc2ccc(OC)cc12`, in [10], the Potency was 0.316 µM (active). Further, the Potency result in experiment [3], in experiment [4], in [14], in [5], in experiment [12] and in experiment [6] was “inactive” in each case. The Potency entry in [15] is “inactive”. Further, the molecule was called inactive in experiment [11], in experiment [9], in experiment [13] and in experiment [17].

On to `C[C@@H](CN1CCC(Cc2ccccc2)CC1)[C@@H](O)c1ccc(O)cc1`, for which the Potency in [1] was 4.47 µM (active). For the same molecule, the Potency entry in [2], in experiment [3], in experiment [4], in experiment [14], in experiment [5] and in experiment [7] was “inactive” each time. Also, the Potency result in experiment [8] is “inactive”. Besides, the molecule was called inactive in experiment [16], in experiment [11], in experiment [9], in [13] and in experiment [17].

For `N#C/C(=C\c1c[nH]c2ccccc12)C(=O)c1ccc(O)c(O)c1`, the Potency in experiment [1] was 8.91 µM (active); in experiment [2] it was 12.6 µM (active); in experiment [4] it was 8.91 µM (active); in experiment [14] it was 11.2 µM (active). Moreover, the molecule was classed as inactive in [11], in [9] and in [17]. For the same molecule, the Potency result in experiment [5], in experiment [12], in experiment [15] and in experiment [7] was “inactive” throughout.

Take `Oc1cc2c(cc1O)CN(C(=S)NCCc1ccc(Cl)cc1)CCC2`: the Potency is 8.91 µM (active) in [10], 8.91 µM (active) in experiment [2] and 3.55 µM (active) in [15]. For the same molecule, the Potency result in experiment [4], in [5], in experiment [12], in [6] and in experiment [7] was “inactive” in each case. In addition, the call in experiment [9] and in experiment [17] was inactive.
